# Data as given in PubChem BioAssay (NCI).
# The panel holds about 79,000 compounds, 15% with a hit somewhere; the sample as a whole holds those more often. Values without a mark were called inactive. Active and inactive are the calls of the source. Cut-off read from the data, not from the text of the source: active = growth inhibition above about 70%; inactive = the rest.
# Assays:
# [1] = NCI Yeast Anticancer Drug Screen. Data for the rad50 strain (AID 155);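 note: 0% = growth of vehicle-only cultures of the same strain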; settings: S. cerevisiae rad50 strain growth inhibition, active compounds read high
# Method in brief: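 A DNA repair-deficient yeast mutant serves as the test organism; compound-induced growth inhibition is calculated against vehicle-treated cells.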
# [2] = NCI Yeast Anticancer Drug Screen. Data for the mec2-1 strain (AID 157); settings: S. cerevisiae mec2-1 strain, active compounds read high
# Method in brief: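 mec2-1 yeast strain, carrying an alteration in DNA damage repair or cell cycle control, was exposed to compounds; growth inhibition was measured relative to vehicle-treated controls.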
# [3] = NCI Yeast Anticancer Drug Screen. Data for the sgs1 mgt1 strain (AID 161);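 note: 0% = growth of cultures given vehicle only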; settings: S. cerevisiae sgs1 mgt1 strain, active compounds read high
# Method in brief: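 Growth of a repair-deficient yeast mutant was monitored after compound treatment and expressed as inhibition relative to vehicle-treated cultures.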
# [4] = NCI Yeast Anticancer Drug Screen. Data for the cln2 rad14 strain (AID 165);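 note: 0% = growth equal to vehicle treated cultures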; settings: S. cerevisiae cln2 rad14 strain, active compounds read high
# Method in brief: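 Yeast carrying cln2 and rad14 alterations (cell cycle control and DNA damage repair) were exposed to compounds. Growth inhibition was measured against vehicle-treated controls.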
# [5] = NCI Yeast Anticancer Drug Screen. Data for the bub3 strain (AID 167); settings: S. cerevisiae bub3 mutant strain, active compounds read high
# Method in brief: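 Inhibition values come from growth of compound-treated mutant yeast normalised to vehicle-treated controls.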
# [6] = NCI Yeast Anticancer Drug Screen. Data for the mlh1 rad18 strain (AID 175); settings: S. cerevisiae mlh1 rad18 strain growth inhibition, active compounds read high
# Method in brief: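 Growth inhibition of the yeast strain was measured after compound exposure and expressed relative to vehicle-treated controls. The strain carries defined defects in DNA damage repair.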
# [7] = at 5.0 µM (retest, dose inferred, filed as 0.5)
# [8] = at 50.0 µM (retest, dose inferred, filed as 5.0)
Structure (SMILES),"growth inhibition [1, 7]","growth inhibition [1, 8]",growth inhibition ([1]; at 50.0 µM),"growth inhibition [2, 7]","growth inhibition [2, 8]",growth inhibition ([2]; at 50.0 µM),"growth inhibition [3, 7]","growth inhibition [3, 8]",growth inhibition ([3]; at 50.0 µM),"growth inhibition [4, 7]","growth inhibition [4, 8]",growth inhibition ([4]; at 50.0 µM),"growth inhibition [5, 7] [%]","growth inhibition [5, 8]",growth inhibition ([5]; at 50.0 µM),"growth inhibition [6, 7]","growth inhibition [6, 8]",growth inhibition ([6]; at 50.0 µM)
CCN(CC)CCNc1c(O)cc(C)c2sc3ccccc3c(=O)c12,18%,95% (active),98.5% (active),10%,94% (active),99% (active),7%,98% (active),98.8% (active),11%,84% (active),96.8% (active),3,84% (active),97.2% (active),2%,96% (active),98.3% (active)
Nc1ncnc2c1c(-c1ccccc1)cn2-c1ccccc1,38%,78% (active),97.8% (active),31%,58%,97.3% (active),71% (active),93% (active),99% (active),20%,53%,95.2% (active),29,81% (active),95.8% (active),27%,82% (active),98.5% (active)
Cc1ccc(CC2(C(=O)O)Cc3ccc(C)cc3C2)cc1 (stereo not given),-1%,100% (active),78.3% (active),-12%,100% (active),86.3% (active),-10%,100% (active),89.3% (active),1%,100% (active),91.2% (active),6,100% (active),91% (active),5%,99% (active),92.3% (active)
COc1ccc(C)cc1NC(=O)ON=C1CCCCC1,45%,83% (active),88.2% (active),35%,88% (active),91.8% (active),47%,92% (active),91.9% (active),38%,81% (active),90.5% (active),30,91% (active),91.7% (active),48%,94% (active),90.5% (active)
OC(CC(CC(O)(C(F)(F)Cl)C(F)(F)Cl)=NNc1ccccc1)(C(F)(F)Cl)C(F)(F)Cl,87% (active),99% (active),99% (active),91% (active),99% (active),99.2% (active),79% (active),98% (active),99.3% (active),83% (active),99% (active),99.2% (active),52,99% (active),99% (active),93% (active),99% (active),99% (active)
O=C(O)C1C(C(=O)Nc2ccc3c(c2)Cc2ccccc2-3)C2(Cl)C(Cl)=C(Cl)C1(Cl)C2(Cl)Cl (stereo not given),31%,99% (active),98.4% (active),27%,99% (active),98.7% (active),47%,99% (active),98.5% (active),31%,99% (active),98.3% (active),14,99% (active),98.3% (active),46%,99% (active),98.3% (active)
CCn1c(O)c(C=Nc2ccccc2)s/c1=N/Nc1nc(-c2ccc(O)c(O)c2)cs1,0%,21%,57%,-22%,1%,48.4%,-6%,11%,72.2% (active),-10%,6%,41.5%,-7,38%,79% (active),-17%,25%,66%
CC1=C(C)C(=O)C(CNCc2ccccc2)=[C-]C1=O.[Co].[c-]1[c-][c-][cH-][c-]1,6%,-13%,45.8%,-3%,26%,35.6%,5%,19%,44.8%,7%,10%,51.1%,11,15%,19.1%,6%,3%,32.3%
O=C(CCc1c[nH]c2ccccc12)c1ccccc1O,2%,5%,17.5%,-1%,14%,22.1%,5%,16%,59.3%,-13%,-18%,-21.4%,2,14%,73.8% (active),-5%,12%,43.4%
CC(C)c1c(P(=O)(c2ccccc2)c2ccccc2)n(C)c2ccccc12,36%,99% (active),83.4% (active),-34%,98% (active),89.5% (active),-30%,89% (active),77.8% (active),-4%,98% (active),85.5% (active),-25,99% (active),84.7% (active),-27%,96% (active),79.6% (active)
